The test system of assay [1] is Human papillomavirus type 1a protein E7 (residues 44-93). The experiment in a line: HPV1a E7 fragment binders on microarrays, primary screen, biochemical, small-molecule microarray, residues 44-93, 635 nm fluorescence (AID 1108).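 Further: E7 fragment applied at 1 µg/mL in TBST for 1 h at 4 C; score combines spot fluorescence with its signal to noise ratio.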 The conditions noted are these: small-molecule microarray binding, fluorescence 635 nm; higher = more signal.
Assay [2] can be described thus: modulators of HCV replicon luciferase signal, primary screen, HCV replication inhibitor project, Huh7 cells, luciferase reporter (AID 1109).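 Further: huh7 hepatoma cells harbouring a luciferase neomycin HCV replicon reporter; luciferase luminescence as measure of HCV replicon replication; test concentration not given here.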 To be noted: 48 h, higher = more signal.
Assay [3] deals with Left-right determination factor 2 (Homo sapiens) (UniProt O00292). The experiment in a line: LEFTY2 binders on small-molecule microarrays, primary screen, biochemical, small-molecule microarray, 635 nm fluorescence scan (AID 1110). To be noted: LEFTY2 binding, higher = more signal.
Chain of Left-right determination factor 2 (Homo sapiens) (O00292 whole entry, looked up): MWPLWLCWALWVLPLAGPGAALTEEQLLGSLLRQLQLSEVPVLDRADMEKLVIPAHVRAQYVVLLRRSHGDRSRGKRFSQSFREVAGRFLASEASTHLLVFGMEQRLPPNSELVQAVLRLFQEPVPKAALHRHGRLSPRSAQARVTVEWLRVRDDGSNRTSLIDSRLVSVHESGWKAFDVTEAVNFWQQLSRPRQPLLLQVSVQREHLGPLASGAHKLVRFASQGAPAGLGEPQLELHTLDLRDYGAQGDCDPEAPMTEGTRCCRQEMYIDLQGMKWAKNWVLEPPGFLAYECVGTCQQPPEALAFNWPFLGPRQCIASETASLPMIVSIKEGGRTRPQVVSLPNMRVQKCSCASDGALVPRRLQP
Assay [4] concerns the target Calmodulin-1 (Homo sapiens) (UniProt P0DP23). Kind of assay: CALM1 binders on microarrays, EGTA buffer, profiling panel, biochemical, small-molecule microarray, Cy5-labelled CALM1 (AID 1111).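 Further: labelled calmodulin applied in Tris saline Tween buffer holding calcium plus EGTA and DTT.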 To be noted: Cy5-CALM1 binding fluorescence, higher = more signal.
Assay [5] has the same target. Kind of assay: calcium-bound CALM1 binders on microarrays, profiling panel, artefact control for SMM control-protein annotation, biochemical, small-molecule microarray, Cy5-labelled CALM1, plus calcium (AID 1112).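 Further: score merges spot fluorescence with signal to noise from triplicate slides.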 To be noted: Cy5-CALM1 binding fluorescence, higher = more signal.
Assay [6] is described as follows: small-molecule microarray binders of probe aWnt5a, primary screen, biochemical, biotinylated probe, 635/667 nm fluorescence (AID 1113).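 Further: score merges 667 nm fluorescence intensity with signal-to-noise per printed feature.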 The conditions noted are these: higher = more signal.
A short description of assay [7]: small-molecule microarray binders of probe aShh, primary screen, biochemical, biotinylated probe, 635/667 nm fluorescence (AID 1114).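 Further: probe is biotin-labelled aShh protein from a stem cell growth factor screen; measures binding of labelled protein to compounds printed on the slide; score merges feature fluorescence at 667 nm with signal-to-noise.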 The conditions noted are these: higher = more signal.
A short description of assay [8]: small-molecule microarray binders of probe aNog, primary screen, biochemical, biotinylated probe, 635/667 nm fluorescence (AID 1115).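 Further: probe is biotinylated aNog protein used at 0.15 µg/mL for 1 h at 4 C; z-score combines 667 nm fluorescence of each spot with its signal to noise.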 The conditions noted are these: higher = more signal.
The target in assay [9] is Torsin-1A-interacting protein 1 (Homo sapiens) (UniProt Q5JTV8). The experiment in a line: LAP1 binders from COS7 cell lysate, primary screen, small-molecule microarray, 635/667 nm fluorescence (AID 1116). The conditions noted are these: COS7-hLAP1 lysate binding, 635 nm fluorescence, higher = more signal.
Chain of Torsin-1A-interacting protein 1 (Homo sapiens) (Q5JTV8 whole entry, looked up): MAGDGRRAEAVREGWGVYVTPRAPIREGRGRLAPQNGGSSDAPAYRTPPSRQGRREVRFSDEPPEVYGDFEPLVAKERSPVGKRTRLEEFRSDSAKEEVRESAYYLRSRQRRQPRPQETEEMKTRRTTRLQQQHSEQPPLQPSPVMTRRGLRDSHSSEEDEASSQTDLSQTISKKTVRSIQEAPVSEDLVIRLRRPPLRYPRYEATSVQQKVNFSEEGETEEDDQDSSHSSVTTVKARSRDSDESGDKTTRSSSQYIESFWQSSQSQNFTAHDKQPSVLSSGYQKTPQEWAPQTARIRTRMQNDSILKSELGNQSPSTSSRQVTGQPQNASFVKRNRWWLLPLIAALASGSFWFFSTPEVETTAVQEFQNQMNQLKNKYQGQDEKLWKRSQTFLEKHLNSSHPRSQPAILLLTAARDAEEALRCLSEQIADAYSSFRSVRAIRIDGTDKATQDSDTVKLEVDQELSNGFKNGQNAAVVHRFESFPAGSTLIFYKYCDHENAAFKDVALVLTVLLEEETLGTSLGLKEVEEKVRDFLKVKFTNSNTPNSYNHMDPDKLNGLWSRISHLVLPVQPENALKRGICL
Assay [10] concerns the target Alpha-bungarotoxin (Bungarus multicinctus) (UniProt P60615). Kind of assay: alpha-bungarotoxin binders on microarray, profiling panel, artefact control for SMM control protein annotation, biochemical, small-molecule microarray, Alexa647 label, 635/667 nm fluorescence (AID 1117). The conditions noted are these: alpha-BTX-A647 binding fluorescence, higher = more signal.

The target in assay [11] is Albumin (Bos taurus) (UniProt P02769). Kind of assay: bovine serum albumin binders on microarray, profiling panel, artefact control for SMM control protein annotation, biochemical, small-molecule microarray, Alexa647 label, 635/667 nm fluorescence (AID 1118).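 Further: score merges 667 nm emission intensity and signal-to-noise per printed compound spot.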 To be noted: BSA-A647 binding, fluorescence 635 nm, higher = more signal.
Chain of Albumin (Bos taurus) (P02769 whole entry, looked up): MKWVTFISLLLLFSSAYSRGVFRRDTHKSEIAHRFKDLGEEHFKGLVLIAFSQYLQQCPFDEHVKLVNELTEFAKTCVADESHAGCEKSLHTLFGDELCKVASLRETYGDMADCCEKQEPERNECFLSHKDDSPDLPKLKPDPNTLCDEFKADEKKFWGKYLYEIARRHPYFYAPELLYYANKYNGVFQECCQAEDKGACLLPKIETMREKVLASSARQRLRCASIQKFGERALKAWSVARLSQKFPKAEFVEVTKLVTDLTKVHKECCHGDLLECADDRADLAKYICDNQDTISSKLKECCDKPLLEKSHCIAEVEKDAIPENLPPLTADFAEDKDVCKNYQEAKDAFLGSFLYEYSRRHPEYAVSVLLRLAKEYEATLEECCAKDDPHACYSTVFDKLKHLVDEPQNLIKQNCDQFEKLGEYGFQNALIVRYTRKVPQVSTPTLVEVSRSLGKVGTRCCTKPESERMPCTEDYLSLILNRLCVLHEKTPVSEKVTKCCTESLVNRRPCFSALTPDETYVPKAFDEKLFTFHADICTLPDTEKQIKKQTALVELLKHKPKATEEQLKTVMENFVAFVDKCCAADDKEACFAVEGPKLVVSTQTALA
Assay [12] can be described thus: small-molecule microarray binders of probe aXIP, primary screen, biochemical, NeuroSMM set, 635/667 nm fluorescence (AID 1119).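 Further: probe is the protein aXip251-270 applied at 1 µg/mL to compound-printed slides; binding of probe to printed compounds measured as 667 nm fluorescence plus signal to noise.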 To be noted: higher = more signal, called active from +8 up or from −8 down.
A short description of assay [13]: small-molecule binders of probe aNOTCH3, primary screen, biochemical, small-molecule microarray, 635/667 nm fluorescence (AID 1120).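 Further: probe is a biotin-tagged antibody raised against NOTCH3 rather than NOTCH3 protein; score merges spot fluorescence near 667 nm with spot signal to noise.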 The conditions noted are these: higher = more signal.
Assay [14] in a line: small-molecule binders of probe aNOTCH2, primary screen, biochemical, small-molecule microarray, 635/667 nm fluorescence (AID 1121).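 Further: score merges feature fluorescence read at 667 nm with its signal to noise.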 To be noted: higher = more signal.
Assay [15] has as its target Carbonic anhydrase 2 (Homo sapiens) (UniProt P00918). Kind of assay: CAII small-molecule binders, profiling panel, biochemical, small-molecule microarray, Alexa647-labelled CAII (AID 1122). To be noted: CAII-A647 binding fluorescence, higher = more signal.
A short description of assay [16]: COS7 lysate on small-molecule microarray, probe aHis, 635 nm (AID 1123).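 Further: z-score combines 667nm fluorescence intensity with signal-to-noise per printed compound spot.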 The conditions noted are these: COS7 cell lysate, fluorescence, higher = more signal.
A short description of assay [17]: compound binding in COS7 lysate, probe aLAP1, primary screen, cell lysate, small-molecule microarray (AID 1124).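 Further: lysate comes from COS7 cells expressing LAP1 and is applied at 0.3 µg/mL; score merges spot fluorescence near 667 nm with signal-to-noise over triplicate slides.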 The conditions noted are these: probe aLAP1, fluorescence, higher = more signal.
The subject of assay [18] is Sam68 (KHDRBS1). Kind of assay: Sam68 small-molecule binders, primary screen, biochemical, small-molecule microarray, 635 nm fluorescence (AID 1125).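 Further: score merges 667 nm channel intensity with signal to noise over triplicate slides.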 To be noted: small-molecule microarray binding, higher = more signal.
For assay [19], the system named is Chordin-like protein 2 (CHRDL2). The experiment in a line: CHRDL2 small-molecule binders, primary screen, biochemical, small-molecule microarray, 635 nm fluorescence (AID 1126).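 Further: printed compound slides probed with Chrdl2 protein at 4 µg/mL for 1 h at 4 C; score merges 667 nm emission intensity with signal to noise over three replicate slides.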 The conditions noted are these: small-molecule microarray binding, fluorescence 635 nm; higher = more signal.
In assay [20] the target is Concanavalin-A (Canavalia ensiformis) (UniProt P02866). The experiment in a line: ConA small-molecule binders, primary screen, artefact control for SMM control protein annotation, biochemical, small-molecule microarray, Alexa647 label, 635 nm (AID 1127).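 Further: z combines 667 nm emission intensity with signal-to-noise across three replicate slides.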 The conditions noted are these: ConA-A647 binding fluorescence, higher = more signal.
Chain of Concanavalin-A (Canavalia ensiformis) (P02866 whole entry, looked up): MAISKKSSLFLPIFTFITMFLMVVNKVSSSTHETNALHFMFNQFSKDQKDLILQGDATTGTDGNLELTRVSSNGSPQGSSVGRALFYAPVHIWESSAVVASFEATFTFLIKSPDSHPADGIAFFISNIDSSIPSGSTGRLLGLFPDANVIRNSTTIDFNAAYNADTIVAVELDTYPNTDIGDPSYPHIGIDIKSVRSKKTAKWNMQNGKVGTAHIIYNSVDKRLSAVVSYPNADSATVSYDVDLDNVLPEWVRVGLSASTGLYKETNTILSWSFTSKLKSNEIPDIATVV

SMILES strings stand for the structures. Calls of active or inactive are those of the source.

Chain of Alpha-bungarotoxin (Bungarus multicinctus) (P60615 whole entry, looked up): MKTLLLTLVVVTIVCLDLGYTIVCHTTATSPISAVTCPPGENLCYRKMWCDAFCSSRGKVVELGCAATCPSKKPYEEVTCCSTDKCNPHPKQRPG

As to `C=C(C)C1CCC(C(O)C2C=CC3C(=O)N(C)C(=O)C3N2Nc2cc(OC)c(OC)c(OC)c2)CC1` (stereo not given), the composite z-score in assay [1] is 1.4; in [3], 0.428; in [4], 0.655; in [5], -0.157; in assay [6], 0.0101; in [7], -0.0243. The composite z-score in assay [8] was 0.993; in [9], -0.161; in [10], 1.26; in [11] it was 0.941; in assay [13], 0.263; in assay [14], -0.0598. Besides, the composite z-score in assay [15] came to 0.703; in assay [16] it was 1.46; in [17], 0.0507; in [18], 1.29; in assay [19] it was 0.464; in [20] it was 0.974. The z-score in assay [2] is -0.355. In addition, the composite Z-score in [12] was -0.0192 (inactive).

Consider `O=C1C2C=CC(C(O)c3ccc(I)cc3)N(Nc3ccccc3)C2C(=O)N1c1ccccc1` (stereo not given), for which the composite z-score in assay [1] is 0.898; in [3], 0.0988; in [4], 2.51; in [5], 1.2; in [6], -0.0399; in [7], 0.184. In addition, the composite z-score came out at 1.4 in assay [8]; 1.83 in assay [9]; 1.71 in assay [10]; 0.778 in assay [11]; 0.273 in [13]; 0.11 in assay [14]. Further, the composite z-score in [15] is 0.738; in [16], 2.87; in assay [17] it was 0.635; in assay [18] it was 1.34; in [19], -0.409; in [20] it was 1.16. The compound also showed a z-score in assay [2] of 0.0376. Further, the composite Z-score in assay [12] was 0.284 (inactive).

Take `COCC1C2CC[C@H]3C(OCc4ccc(OC)cc4)OC[C@]4(C)[C@H]3C2=C(CN4C(=O)OC(C)(C)C)[C@H](C)C1COC` (stereo not given in full): the composite z-score is 1.4 in assay [1]; 0.366 in assay [3]; 2.47 in [4]; 0.671 in assay [5]; -0.0134 in assay [6]; 0.0898 in assay [7]. In addition, the composite z-score in [8] was -0.373; in [9], 0.782; in assay [10], 1.14; in assay [11] it was 1; in assay [13], 0.249; in assay [14] it was -0.182. Further, the composite z-score in assay [15] was 0.796; in assay [16] it was 2.82; in assay [17], 0.534; in [18] it was 1.3; in assay [19] it was -0.355; in [20], 1.15. This compound also registered a z-score in assay [2] of -0.733. Besides, the composite Z-score in assay [12] was 0.709 (inactive).

For `C=C(COC)C(=O)CC[C@@H](OC(=O)c1cccnc1)c1ccccc1OCCO`, the composite z-score in [1] is -1.05; in assay [3], 0.078; in assay [4] it was -1.08; in [5], -0.497; in assay [6], -0.096; in [7], -0.0553. Besides, the composite z-score in [8] is 0.412; in assay [9], 0.519; in assay [10], -0.387; in assay [11], -0.726; in assay [13] it was 0.0237; in assay [14] it was -0.0681. In addition, the composite z-score is 0.758 in [15]; 0.105 in [16]; -0.377 in [17]; -0.356 in assay [18]; 0.349 in [19]; 0.484 in [20]. In assay [2], this compound showed a z-score of -3.82. In addition, the composite Z-score in assay [12] is 0.245 (inactive).

As for `COc1ccc(CCNC(=O)[C@@]2(Cc3ccccc3I)c3ccccc3C(=O)N(Cc3ccccc3Cl)[C@H]2c2ccc(CO)cc2)cc1`, the composite z-score in assay [1] is -0.542; in assay [3] it was -0.818; in [4], 0.331; in assay [5], 0.354; in assay [6] it was 0.0718; in [7], 0.235. Further, the composite z-score in assay [8] is 0.371; in assay [9], 0.589; in assay [10] it was -0.0759; in assay [11], -0.41; in assay [13] it was 0.385; in assay [14] it was 0.111. For the same compound, the composite z-score in assay [15] was 0.731; in assay [16], 1.34; in [17] it was 0.529; in [18] it was 0.576; in [19] it was -0.311; in [20], 0.555. The compound also returned a z-score in assay [2] of -2.44. Besides, in [12], the composite Z-score is 1.24 (inactive).

As for `CC(C)C(=C=CC[C@H](O)c1cccc(OCCO)c1)CCO`, the composite z-score was 0.133 in assay [1]; -0.0916 in [3]; -0.427 in assay [4]; -0.224 in assay [5]; -0.0165 in [6]; 0.201 in [7]. Further, the composite z-score in [8] is -0.272; in [9], 0.0879; in [10], 0.115; in assay [11], 0.361; in [13] it was -0.173; in [14] it was -0.14. Besides, the composite z-score in assay [15] was 0.512; in assay [16] it was 0.397; in assay [17] it was -0.207; in assay [18], -0.126; in assay [19] it was -0.298; in [20], -0.0543. In assay [2], this compound showed a z-score of 0.121. In addition, the composite Z-score in assay [12] is 0.372 (inactive).

The record behind these values is PubChem BioAssay.
